Measurements published in PubChem BioAssay AID504429 (National Center for Advancing Translational Sciences (NCATS), 2011).
This is one part of the list. Activity calls are given as the source filed them.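 The calls were made as follows: active = compounds whose dose response shows an inhibitor phenotype against the kinase Dyrk1b; inactive = compounds showing no inhibitor phenotype.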

These molecules were tested against Dual specificity tyrosine-phosphorylation-regulated kinase 1B (Homo sapiens) (UniProt Q9Y463) (assay: Kinase Inhibition Study on Inhibitors of Dyrk1b (Reaction Biology data)). Details: Recombinant Dyrk1b kinase assay, 10 uM ATP.
Source text: NIH Molecular Libraries Probe Production Centers Network [MLPCN] NIH Chemical Genomics Center [NCGC] MLPCN Grant: 1R03MH084827-01 Assay Submitter (PI): Tom Misteli NCGC Assay Overview: Alternative splicing of pre-mRNAs plays a major role in the regulation of eukaryotic gene expression. Alternative splicing is now thought to be one of the primary reasons for the complexity of higher organisms leading to an average of three protein isoforms per gene. Aberrant splicing can lead to a number of diseases and is known to play a role in rare genetic diseases such as progeria syndrome. Hutchinson-Gilford Progeria Syndrome (HGPS) is a pediatric premature aging disease caused by a spontaneous mutation in the lamin A/C (LMNA) gene due to a single point mutation in the lamin A gene effecting 1 in 4 million people. To identify both specific splicing modulators of the lamin A gene as well as general splicing modulators, a cell-based HTS assay was developed using a minigene reporter system (AIDs, 1459 & 1487). […] The Clk family is part of the CMGC group of protein kinases which includes Dyrks and are essential kinases found in all eukaryotes. […] This AID is to summarize the activity of these analogs in Dyrk1b.
All kinase reactions were performed using 10 uM ATP in the assay. 100% activity was taken from kinase reactions with DMSO alone (the vehicle used for compound stock solutions).

Chain of Dual specificity tyrosine-phosphorylation-regulated kinase 1B (Homo sapiens) (Q9Y463 whole entry, looked up, canonical isoform): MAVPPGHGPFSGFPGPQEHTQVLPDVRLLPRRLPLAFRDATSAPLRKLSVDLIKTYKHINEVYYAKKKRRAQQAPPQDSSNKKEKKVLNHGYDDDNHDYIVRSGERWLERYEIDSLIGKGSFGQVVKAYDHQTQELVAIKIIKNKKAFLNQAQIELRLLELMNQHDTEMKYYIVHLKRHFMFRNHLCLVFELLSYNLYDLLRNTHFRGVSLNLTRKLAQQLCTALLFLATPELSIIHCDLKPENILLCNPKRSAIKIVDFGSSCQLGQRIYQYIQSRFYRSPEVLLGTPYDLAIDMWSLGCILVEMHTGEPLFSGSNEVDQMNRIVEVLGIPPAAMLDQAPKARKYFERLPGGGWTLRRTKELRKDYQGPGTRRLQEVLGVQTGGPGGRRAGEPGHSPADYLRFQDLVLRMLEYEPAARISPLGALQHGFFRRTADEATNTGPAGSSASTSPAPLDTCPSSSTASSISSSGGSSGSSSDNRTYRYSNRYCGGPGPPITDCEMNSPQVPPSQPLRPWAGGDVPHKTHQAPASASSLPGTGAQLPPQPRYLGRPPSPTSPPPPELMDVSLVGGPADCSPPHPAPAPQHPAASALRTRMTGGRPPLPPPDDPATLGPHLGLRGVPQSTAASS

Potency, active:
c1nc(N2CCOCC2)c2cc(-c3ccc4c(c3)OCO4)ccc2n1 5.22 µM, CN(Cc1cncn1C)c1ncnc2ccc(-c3ccc4c(c3)OCO4)cc12 15 µM, CC(Nc1ncnc2ccc(-c3ccc4c(c3)OCO4)cc12)c1ccco1 (stereo not drawn) 8.14 µM
